In the library only some 6.9% were active in any assay of this set; here they are far more common.
PLK1 PBD block: inhibitors of human PLK1 polo-box domain binding. P53350. Potency, µM, for inactives: max response, negative = inhibition, most hits filed as inhibitors. Plk1 PBD binding of FITC phosphopeptide, fluorescence polarization. 360,000 compounds, 2.8% hits; further: series mostly up to about 57 µM; on the % scale 0 is the no-effect control and ±100 the full control effect; nearly all actives have a fitted effect of over 65% in size
HP1b chromo inh: inhibitors of HP1-beta chromodomain binding to methylated histone tails. P83916. AlphaScreen HP1-beta / biotin-H3K9me3 peptide binding. Potency, µM (doses to about 114 µM), without a hit: top-dose activity change, negative = inhibition, actives largely listed as inhibitors. 390,000 compounds, 0.56% hits; further: nearly all actives have a fitted effect of over 70% in size
Target sequence (P83916 whole entry, looked up): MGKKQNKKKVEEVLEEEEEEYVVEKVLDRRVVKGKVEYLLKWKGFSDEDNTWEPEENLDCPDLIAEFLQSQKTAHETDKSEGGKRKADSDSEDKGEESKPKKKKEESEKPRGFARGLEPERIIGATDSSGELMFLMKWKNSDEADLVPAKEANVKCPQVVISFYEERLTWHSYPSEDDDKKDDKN
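AlphaScreen: HP1-beta (50 nM) preformed 30 min with biotin-H3(1-18)K9me3 peptide (50 nM) in PBS pH 7.4, 0.01% Tween-20. Compound added for 30 min at RT, then streptavidin donor/nickel chelate acceptor beads (10 ug/mL) for 30 min.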
VDR inh: blocks the human vitamin D receptor; Potency, µM, for the others: max response, negative = inhibition, most hits filed as inhibitors; 400,000 compounds, 0.93% hits; P11473; VDR-SRC2-3 peptide fluorescence polarization, 2 h; further: on the % scale 0 is the no-effect control and ±100 the full control effect
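Two reagent solutions held at 4 deg C in the dark were dispensed, compounds pinned at 23 nl, and the mixture incubated 2 h at room temperature. Read-out: fluorescence polarization of VDR–SRC2-3 peptide binding.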
L3MBTL1 inh: L3MBTL1 (human) inhibition | AlphaScreen L3MBTL1–H3K9me1 peptide binding | Potency, µM (highest dose often 57.1 µM), without a hit: at the highest dose activity, negative = inhibition, usual class: inhibitors | 230,000 compounds, 0.66% hits | AID 485360; further: on the % scale 0 is the no-effect control and ±100 the full control effect; nearly all actives have a fitted effect of over 60% in size
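First, the protein-peptide complex forms for 30 min at room temperature (L3MBTL1 50 nM, biotinylated H3K9me1 peptide 75 nM). Next, compounds are pin-transferred and incubated 30 min. Finally, AlphaScreen beads are added and read after 30 min.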
BAZ2B inh: inhibitors of human BAZ2B bromodomain; Potency, µM (doses to about 114 µM), for inactives: at the top dose activity change, negative = inhibition, most hits filed as inhibitors; AlphaScreen BAZ2B-H3K14Ac peptide displacement; Q9UIF8; AID 504333; 360,000 compounds, 4.4% hits; further: on the % scale 0 is the no-effect control and ±100 the full control effect; nearly all actives have a fitted effect of over 60% in size
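BAZ2B 50 nM plus b-H3(5-23)K14Ac 50 nM, PBS pH 7.4/0.01% Tween-20, 30 min RT; compound added (max 110 uM), 30 min RT; streptavidin donor/Ni-chelate acceptor beads 10 ug/mL final, 20 min dark; AlphaScreen read.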
JMJD2A Tudor: inhibitors of human JMJD2A Tudor domain | AID 504339 | O75164 | AlphaScreen JMJD2A-Tudor / H3K4me3 peptide binding | Potency, µM (series often up to 114 µM), without a hit: at the top dose activity change, negative = inhibition, hits mostly inhibitors | 390,000 compounds, 4.4% hits; further: on the % scale 0 is the no-effect control and ±100 the full control effect; nearly all actives have a fitted effect of over 50% in size
* hit, by the source's call; u = inconclusive; x = no result given; [ ] = another dose, or the depositor's remark. The call rests on the fitted dose curve; in most records, active means well fitted curve in the direction sought with a large enough effect; inconclusive means small, poorly fitted or top-dose-only effect, or another doubt; inactive means no such curve, though single readings can be large; an effect the other way counts as inactive or inconclusive. Potency means the concentration at half of the fitted maximal effect.

SMILES	PLK1 PBD block	HP1b chromo inh	VDR inh	L3MBTL1 inh	BAZ2B inh	JMJD2A Tudor
COc1ccc(CN2CCN(c3ccccn3)CC2)c(OC)c1	3%	u	-3%	0%	79µM*	1.6µM*
COc1cc2[nH]c(=S)nc(Nc3ccc(NC(C)=O)cc3)c2cc1OC	30µM*	63%	u	u	-18%	-1%
O=S(=O)(Nc1ncn[nH]1)c1ccc(Cl)cc1	0%	28%	-4%	-1%	2%	-13%
CCSc1nnc(NC(=O)c2ccccn2)s1	-3%	61%	3%	-10%[11.4 µM]	6.3µM*	8.9µM*
COc1ccccc1Nc1nc(-c2sc(NC(=O)C(C)(C)C)nc2C)cs1	-18%	-29%	8%	-6%	u	63µM*
COc1cc(/C=N/NC(=O)c2cccc3ccccc23)cc(OC)c1O	-8%	6%	-12%	x	-14%	-10%
Cc1ccc(S(=O)(=O)NC(=O)NN2CCCCCC2)cc1	-12%	18%	10%	3%	u	56µM*
Cc1ccsc1C(=O)N1CCC1(C)C(=O)NS(=O)(=O)c1ccc(C#N)cc1 (stereo unspecified)	-3%	x	x	x	x	x
Cc1ccc(NC(=O)c2cc(-c3ccc(F)cc3)on2)cc1C	24µM*	15%	-30%	x	-7%	-13%[11.4 µM]
CCOC(=O)c1c(NC(C)=O)c2c3c(sc2n1Cc1ccc(Cl)cc1)CCCC3	x	26%	-8%	x	-3%	-17%
Cc1nc2ccccc2c2c(N)c3ccccc3n12	12µM*	u	u	x	u	u
CCOC(=O)N1CCN(C(=O)c2c(Cl)cnn2C)CC1	3%	16%	-5%	x	-3%	-1%
N=c1c(C(=O)NCC2CCCO2)cc2c(=O)n3ccccc3nc2n1CCCO (stereo unspecified)	x	36%	5%	x	0%	-15%
O=[N+]([O-])c1ccc(-c2cnc(SC(c3ccccc3)c3ccccc3)[nH]2)cc1	-16%	u	-12%	-26%	40µM*	u
COc1ccc2c(CNCCc3cccs3)c(C(=O)O)n(Cc3ccccc3C)c2c1	x	-1%	8%	x	-15%	-26%
Cc1cccc(Nc2ccccc2C(=O)OCC(=O)NCc2ccco2)c1C	-8%	-15%	12%	-16%	50µM*	45µM*
Cc1cccnc1NC(=S)NC(=O)/C=C/c1ccccc1	-15%	14%	1%	-7%	79µM*	-26%
COc1ccccc1NC(=O)C1=C(C)Nc2nc(SCc3ccccc3)nn2C1c1cccc(O)c1 (stereo unspecified)	x	15%	1%	x	0%	-17%
Cc1ccc2cc3cc(C(=O)Nc4ccc(F)cc4Cl)oc3nc2c1	x	18%[57 µM]	-4%	x	-3%	-16%
COCC1CCCN(C(=O)c2ccc(OC3CCN(Cc4ccccn4)CC3)cc2)C1 (stereo unspecified)	-22%	17%	-7%	-4%	-16%	28µM*
COc1ccc(N(Cc2cccs2)C(=O)COc2cc(C)c(Cl)c(C)c2)cc1	x	87%	4%	x	18%	39%
O=C(/C=C/c1cccnc1)c1ccc(O)cc1	-10%	8%	-11%	2%	-13%	-17%
O=C(Nc1c2c(nn1-c1ccc(F)cc1)CS(=O)C2)c1ccc2c(c1)OCO2 (stereo unspecified)	-8%	2%	-13%	x	-3%	89µM*
CN(C)S(=O)(=O)c1cccc(CSCc2cccc(S(=O)(=O)N(C)C)c2)c1	-1%	24%	-9%	x	5%	1%
Cc1cc2cc(CN(CCN(C)C)C(=S)NCc3ccco3)c(=O)[nH]c2cc1C	-12%	-23%	16%	-23%	71µM*	u
Cc1cccc(/C=N/n2c(COc3ccccc3)n[nH]c2=S)c1	24µM*	4%	-7%	x	u	u
COc1ccc(C(=O)Nc2ccc(NC(=O)Cc3ccccc3)cn2)cc1	3%	32%	-12%	x	14%	-10%
COc1ccc(C2/C(=C(/O)c3ccc(Br)cc3)C(=O)C(=O)N2C)cc1 (stereo unspecified)	-4%	29%	-1%	29%	5%	-9%
Cn1cnnc1SCC(=O)Nc1cccc(C(=O)O)c1	2%	36%	8%	x	-1%	14%
CC(C)CN1CCC(=O)N([C@H](CSc2ccccc2)Cc2ccccc2)CC1	21µM*	62%	u	-8%	-4%	1%
